This is part of a sample that, as a whole, favours compounds with a hit. Of some 83,000 tested, about 20% had one in any assay.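 Single-dose data. Exposure time 48 hours. Values below 10 considered active.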 Activity calls are given as the source filed them.
Tests used:
Experiment in all cases: NCI-60 one-dose screen, 48 h (100 = growth as untreated, 0 = no growth, -100 = all killed)
Settings in all cases: 10 µM unless noted
DU-145 prostate = test system: DU-145 prostate
K-562 leukemia = test system: K-562 leukemia
MALME-3M melanoma = test system: MALME-3M melanoma
MDA-MB-231 breast = test system: MDA-MB-231 breast
RXF 393 renal = test system: RXF 393 renal
SF-268 CNS = test system: SF-268 CNS
SF-295 CNS = test system: SF-295 CNS
SF-539 CNS = test system: SF-539 CNS
UACC-257 melanoma = test system: UACC-257 melanoma
M14 melanoma = test system: M14 melanoma
HCT-15 colon = test system: HCT-15 colon
HT29 colon = test system: HT29 colon
SNB-75 CNS = test system: SNB-75 CNS
SNB-19 CNS = test system: SNB-19 CNS
U251 CNS = test system: U251 CNS
PC-3 prostate = test system: PC-3 prostate
SK-MEL-5 melanoma = test system: SK-MEL-5 melanoma
UACC-62 melanoma = test system: UACC-62 melanoma
LOX IMVI melanoma = test system: LOX IMVI melanoma
SK-MEL-28 melanoma = test system: SK-MEL-28 melanoma

Measured: growth

Cc1ccccc1NC(=O)NC(CC(N)=O)c1ccc2c(c1)nc(-c1cccc(Oc3ccc(C(C)(C)C)cc3)c1)n2CCCN1CCCCC1C (stereo not given)
inactive: DU-145 prostate 68.2% | MDA-MB-231 breast 28.1% | RXF 393 renal 25.1% | SF-268 CNS 46.7% | SF-295 CNS 83.5% | SF-539 CNS 13.1% | HCT-15 colon 92.3% | SNB-75 CNS 62.5% | SNB-19 CNS 46.2% | PC-3 prostate 29.7% | UACC-62 melanoma 82.7%
active: K-562 leukemia -44.6% | MALME-3M melanoma -52.6% | UACC-257 melanoma -71.3% | M14 melanoma -81.8% | HT29 colon -34.6% | U251 CNS -74.2% | SK-MEL-5 melanoma -73% | LOX IMVI melanoma -73% | SK-MEL-28 melanoma -71.7%

NC(=O)NC1(C(=O)O)CCCC1
inactive: DU-145 prostate 118% | K-562 leukemia 99.9% | MALME-3M melanoma 114% | MDA-MB-231 breast 109% | RXF 393 renal 125% | SF-268 CNS 106% | SF-295 CNS 116% | SF-539 CNS 102% | UACC-257 melanoma 101% | M14 melanoma 113% | HCT-15 colon 99.9% | HT29 colon 108% | SNB-75 CNS 100% | SNB-19 CNS 113% | U251 CNS 99.9% | PC-3 prostate 100% | SK-MEL-5 melanoma 111% | UACC-62 melanoma 115% | LOX IMVI melanoma 103% | SK-MEL-28 melanoma 122%

CC(C)Sc1nc(-c2ccc(Br)cc2)c(C#N)c(N2CCCCC2)n1
inactive: DU-145 prostate 109% | K-562 leukemia 116% | MALME-3M melanoma 94.1% | MDA-MB-231 breast 90.9% | RXF 393 renal 110% | SF-268 CNS 103% | SF-295 CNS 96.7% | SF-539 CNS 104% | UACC-257 melanoma 109% | M14 melanoma 104% | HCT-15 colon 96.2% | HT29 colon 94.5% | SNB-75 CNS 99.4% | SNB-19 CNS 105% | U251 CNS 99.9% | PC-3 prostate 97.5% | SK-MEL-5 melanoma 101% | UACC-62 melanoma 82.6% | LOX IMVI melanoma 108% | SK-MEL-28 melanoma 105%

COc1ccc(C2CC(c3ccc(Nc4ccnc5cc(Cl)ccc45)cc3)=NN2C(C)=O)cc1 (stereo not given)
active: SK-MEL-5 melanoma 5.89%
inactive: DU-145 prostate 88.1% | K-562 leukemia 32.3% | MALME-3M melanoma 58.2% | MDA-MB-231 breast 80.9% | RXF 393 renal 73.1% | SF-268 CNS 72.2% | SF-295 CNS 42.6% | SF-539 CNS 95.8% | UACC-257 melanoma 88% | M14 melanoma 79.5% | HCT-15 colon 44.2% | HT29 colon 27.4% | SNB-75 CNS 75.8% | SNB-19 CNS 82.4% | U251 CNS 62.8% | PC-3 prostate 53.3% | UACC-62 melanoma 54.8% | LOX IMVI melanoma 60.5% | SK-MEL-28 melanoma 70.2%

CCN1CC2=C(Nc3nc(SC)[nH]c(=O)c3C2c2cc(OC)c(OC)c(OC)c2)/C(=C/c2cc(OC)c(OC)c(OC)c2)C1 (stereo not given)
inactive: DU-145 prostate 112% | K-562 leukemia 90.9% | MALME-3M melanoma 112% | MDA-MB-231 breast 104% | RXF 393 renal 106% | SF-268 CNS 110% | SF-295 CNS 100% | SF-539 CNS 104% | UACC-257 melanoma 97% | M14 melanoma 114% | HCT-15 colon 104% | HT29 colon 99.1% | SNB-75 CNS 92.2% | SNB-19 CNS 91.6% | U251 CNS 83.8% | PC-3 prostate 92.2% | SK-MEL-5 melanoma 88.6% | UACC-62 melanoma 90.1% | LOX IMVI melanoma 91.1% | SK-MEL-28 melanoma 104%

Cc1n(Cc2ccc3ccccc3c2)cc[n+]1Cc1ccc2ccccc2c1
active: MALME-3M melanoma -20.9% | MDA-MB-231 breast -24.3% | RXF 393 renal 3.41% | SF-539 CNS 5.68% | UACC-257 melanoma -28.5% | M14 melanoma -15.7% | HT29 colon 1.25% | SNB-75 CNS 1.07% | SNB-19 CNS 2.02% | U251 CNS 8.17% | SK-MEL-5 melanoma -92% | UACC-62 melanoma -40.3% | LOX IMVI melanoma -75% | SK-MEL-28 melanoma -11.6%
inactive: DU-145 prostate 35.2% | K-562 leukemia 10.2% | SF-268 CNS 18.9% | SF-295 CNS 15.4% | HCT-15 colon 85.3% | PC-3 prostate 14.1%

COc1ccc2ncccc2c1Cc1c(OC)ccc2ncccc12
inactive: DU-145 prostate 91.5% | K-562 leukemia 21.5% | MALME-3M melanoma 55.9% | MDA-MB-231 breast 71.1% | RXF 393 renal 82.1% | SF-268 CNS 84.2% | SF-295 CNS 63.9% | SF-539 CNS 75% | UACC-257 melanoma 68.2% | M14 melanoma 56.5% | HCT-15 colon 57.8% | HT29 colon 30% | SNB-75 CNS 44.1% | SNB-19 CNS 82.2% | U251 CNS 57.4% | PC-3 prostate 74.6% | SK-MEL-5 melanoma 60.5% | UACC-62 melanoma 58% | LOX IMVI melanoma 68.4% | SK-MEL-28 melanoma 77.4%

C[C@@H]1[C@H]2[C@H](C=C3[C@@H]4CC[C@H]5Cc6nc7c(nc6C[C@]5(C)[C@H]4C[C@@H](O)[C@@]32C)C[C@@H]2CC[C@H]3C4=C[C@@H]5O[C@@]6(CC[C@](C)(CO)O6)[C@@H](C)[C@@]5(O)[C@@]4(C)[C@H](O)C[C@@H]3[C@@]2(C)C7)O[C@]12CCC(C)(C)O2
active: K-562 leukemia -7.07% | MDA-MB-231 breast -0.32% | RXF 393 renal -44.4% | SF-295 CNS -63.4% | SF-539 CNS 3.28% | M14 melanoma 8.26% | HT29 colon -14.6% | SNB-75 CNS -9.04% | U251 CNS 7.53% | PC-3 prostate -32% | SK-MEL-5 melanoma 0.934% | UACC-62 melanoma -0.259% | LOX IMVI melanoma 3.2%
inactive: DU-145 prostate 45.2% | MALME-3M melanoma 38.8% | SF-268 CNS 31.2% | UACC-257 melanoma 26.6% | HCT-15 colon 11.2% | SNB-19 CNS 25.1% | SK-MEL-28 melanoma 40.8%

CCOC(=O)c1sc(NC(=O)COc2cccc(/C=C3\Cc4ccc(Cl)cc4C3=O)c2)nc1C
inactive: DU-145 prostate 117% | K-562 leukemia 89.9% | MALME-3M melanoma 138% | MDA-MB-231 breast 81.1% | RXF 393 renal 131% | SF-268 CNS 116% | SF-295 CNS 125% | SF-539 CNS 107% | UACC-257 melanoma 110% | M14 melanoma 110% | HCT-15 colon 97.4% | HT29 colon 118% | SNB-75 CNS 113% | SNB-19 CNS 99.9% | U251 CNS 99.4% | PC-3 prostate 103% | SK-MEL-5 melanoma 97.4% | UACC-62 melanoma 95.8% | LOX IMVI melanoma 97.7% | SK-MEL-28 melanoma 118%

CN(C)c1ncnc2c1ncn2C1CCCCO1 (stereo not given)
inactive: DU-145 prostate 115% | K-562 leukemia 102% | MALME-3M melanoma 101% | MDA-MB-231 breast 106% | RXF 393 renal 114% | SF-268 CNS 106% | SF-295 CNS 116% | SF-539 CNS 103% | UACC-257 melanoma 106% | M14 melanoma 105% | HCT-15 colon 100% | HT29 colon 109% | SNB-75 CNS 86.4% | SNB-19 CNS 97.1% | U251 CNS 108% | PC-3 prostate 91.3% | SK-MEL-5 melanoma 107% | UACC-62 melanoma 84.5% | LOX IMVI melanoma 101% | SK-MEL-28 melanoma 97.6%

Cc1sc2nc(NCc3ccccc3)[nH]c(=O)c2c1C
inactive: DU-145 prostate 73.4% | K-562 leukemia 12.9% | MALME-3M melanoma 75.7% | MDA-MB-231 breast 59.8% | RXF 393 renal 69% | SF-268 CNS 74.2% | SF-295 CNS 52.4% | SF-539 CNS 65.5% | UACC-257 melanoma 73% | M14 melanoma 27.8% | HCT-15 colon 33.2% | HT29 colon 13.3% | SNB-75 CNS 46.1% | SNB-19 CNS 69% | U251 CNS 30.8% | PC-3 prostate 48.1% | SK-MEL-5 melanoma 45.5% | UACC-62 melanoma 42.5% | LOX IMVI melanoma 53% | SK-MEL-28 melanoma 69.5%

CCN(CC)CCNCC(=O)Oc1ccc(/C=C/C(=O)CC(=O)/C=C/c2ccc(OC(=O)CNCCN(CC)CC)c(OC)c2)cc1OC
inactive: MDA-MB-231 breast 14% | SF-268 CNS 13.5% | SF-295 CNS 27.3% | UACC-257 melanoma 53.7% | HCT-15 colon 14.4% | SNB-19 CNS 22% | U251 CNS 13.4% | PC-3 prostate 14.4% | UACC-62 melanoma 15.4% | SK-MEL-28 melanoma 14.5%
active: DU-145 prostate -56.6% | K-562 leukemia -37.7% | MALME-3M melanoma -0.278% | RXF 393 renal -73% | SF-539 CNS -35.9% | M14 melanoma -18.6% | HT29 colon -80.7% | SNB-75 CNS -8.49% | SK-MEL-5 melanoma -13.7% | LOX IMVI melanoma -66.5%

CCOc1cc(/C=C/C(=O)C(C(=O)/C=C/c2ccc(OC(=O)CNc3nnc(C)s3)c(OCC)c2)C(=O)CNc2nnc(C)s2)ccc1OC(=O)CNc1nnc(C)s1
inactive: UACC-257 melanoma 15.3% | SNB-19 CNS 32.4%
active: DU-145 prostate -68.7% | K-562 leukemia -41.8% | MALME-3M melanoma -20.8% | MDA-MB-231 breast -36.9% | RXF 393 renal -78.5% | SF-268 CNS -16.4% | SF-295 CNS -24.7% | SF-539 CNS -54.5% | M14 melanoma -26.3% | HCT-15 colon -60.1% | HT29 colon -100% | SNB-75 CNS -15.8% | U251 CNS -61.4% | PC-3 prostate -27.9% | SK-MEL-5 melanoma -83.4% | UACC-62 melanoma -88.7% | LOX IMVI melanoma -100% | SK-MEL-28 melanoma -68.5%

COc1cnc2c(c1)C(=O)c1c-2n(CCCN2CCNCC2)c(=O)c2cc(F)ccc12
active: DU-145 prostate -0.602% | K-562 leukemia -65.9% | MALME-3M melanoma -60.7% | MDA-MB-231 breast 9.36% | RXF 393 renal -36% | SF-268 CNS 6.43% | SF-295 CNS 0.838% | SF-539 CNS -64.2% | M14 melanoma -56.7% | HCT-15 colon 2.48% | HT29 colon -42.1% | SNB-75 CNS -7.98% | U251 CNS 2.03% | SK-MEL-5 melanoma -88.5% | UACC-62 melanoma -0.448% | LOX IMVI melanoma -86.8% | SK-MEL-28 melanoma -60.5%
inactive: UACC-257 melanoma 10.8% | SNB-19 CNS 18.3% | PC-3 prostate 22.8%

COc1ccc2cc(C3=CC(=O)CCC3)ccc2c1
inactive: DU-145 prostate 103% | K-562 leukemia 105% | MALME-3M melanoma 114% | MDA-MB-231 breast 99.6% | RXF 393 renal 99.4% | SF-268 CNS 103% | SF-295 CNS 110% | SF-539 CNS 95.7% | UACC-257 melanoma 96.6% | M14 melanoma 104% | HCT-15 colon 99.2% | HT29 colon 86.7% | SNB-75 CNS 95.1% | SNB-19 CNS 92.1% | U251 CNS 102% | PC-3 prostate 91.3% | SK-MEL-5 melanoma 94.3% | UACC-62 melanoma 77.1% | LOX IMVI melanoma 91.1% | SK-MEL-28 melanoma 115%

Reference: PubChem BioAssay (NCI)
